# Experimental data as given in PubChem BioAssay (NCI).
# Compounds without any hit were thinned out: in the full panel of roughly 83,000, 20% have a hit.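 Compound tested at a single concentration for 48 hours in 96-well plates; a percent growth value below 10 was scored as active.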 A number with no mark means an inactive call. Calls of active or inactive are those of the source.
# Key:
# Experiment in all cases: NCI-60 one-dose screen, 48 h (100 = growth as untreated, 0 = no growth, -100 = all killed)
# HCT-15 colon = conditions: 10 µM unless noted
# HT29 colon = conditions: 10 µM unless noted
# SNB-19 CNS = conditions: 10 µM unless noted
# U251 CNS = conditions: 10 µM unless noted
# PC-3 prostate = conditions: 10 µM unless noted
# SK-MEL-5 melanoma = conditions: 10 µM unless noted
# UACC-62 melanoma = conditions: 10 µM unless noted
# LOX IMVI melanoma = conditions: 10 µM
# SK-MEL-28 melanoma = conditions: 10 µM unless noted
# SK-MEL-2 melanoma = conditions: 10 µM unless noted
# EKVX NSCLC = conditions: 10 µM unless noted
# SN12C renal = conditions: 10 µM unless noted
# UO-31 renal = conditions: 10 µM unless noted
# TK-10 renal = conditions: 10 µM unless noted
# ACHN renal = conditions: 10 µM unless noted
# CAKI-1 renal = conditions: 10 µM unless noted
# A498 renal = conditions: 10 µM unless noted
# CCRF-CEM leukemia = conditions: 10 µM unless noted
# MOLT-4 leukemia = conditions: 10 µM unless noted
Structure (SMILES),growth (HCT-15 colon),growth (HT29 colon),growth (SNB-19 CNS),growth (U251 CNS),growth (PC-3 prostate),growth (SK-MEL-5 melanoma),growth (UACC-62 melanoma),growth (LOX IMVI melanoma),growth (SK-MEL-28 melanoma),growth (SK-MEL-2 melanoma),growth (EKVX NSCLC),growth (SN12C renal),growth (UO-31 renal),growth (TK-10 renal),growth (ACHN renal),growth (CAKI-1 renal),growth (A498 renal),growth (CCRF-CEM leukemia),growth (MOLT-4 leukemia)
CC1(c2cc3cc(Cl)ccc3oc2=O)NC(=O)c2c(/C=C/C(=O)OC3CC4CCC3(C)C4(C)C)cccc2N1 (stereo unspecified),66.4%,60.9%,52.9%,52.5%,25.7%,61.2%,62.6%,78.9%,75.4%,53.7%,49.4%,58.5%,42.8%,79.3%,61.7%,59.6%,118%,59.4%,21.2%
Cn1cc(-c2cc3nc(-c4cn(C)c5ncccc45)cc(N)n3n2)c2ccccc21,9.76% (active),-6.2% (active),37.7%,-8.69% (active),27.2%,-69.3% (active),-0.244% (active),-56.8% (active),-22.5% (active),15.2%,43.7%,-38.2% (active),8.84% (active),80.3%,-73.3% (active),-23.2% (active),-2.42% (active),0.438% (active),-21.3% (active)
Cc1nc(Nc2ncc(C(=O)Nc3c(C)cccc3Cl)s2)cc(N2CCN(CCCNC(=O)COc3ccc(C4CCC(=O)NC4=O)cc3)CC2)n1 (stereo unspecified),68.3%,-13.6% (active),47.9%,62.6%,44.1%,73.7%,55.4%,-96.6% (active),89.4%,109%,58.6%,25.2%,38.4%,-7.44% (active),8.27% (active),-30.7% (active),7.95% (active),95.1%,48.9%
C=C1CC[C@@H]2[C@]3(C)COC(c4cn[nH]c4-c4cccc(Br)c4)O[C@@H]3CC[C@@]2(C)[C@@H]1C/C=C1/C(=O)OCC1O (stereo partly specified),-67.5% (active),1.52% (active),-87.9% (active),-90.9% (active),-47.9% (active),-99.6% (active),-83.2% (active),-100% (active),-76.7% (active),-69.8% (active),-62.3% (active),-77.7% (active),-100% (active),-59.7% (active),-100% (active),-39.3% (active),-93.7% (active),-15.6% (active),12.2%
CC(C)c1sc(NC(=O)c2cc(NC(=O)c3cc(NC(=O)c4nccn4C)cn3C)cn2C)nc1C(=O)NCCCN(C)C,104%,90.7%,48.1%,30.2%,46%,73.5%,66.3%,29.8%,99%,80.8%,105%,85.7%,98.1%,97.9%,108%,102%,116%,19.3%,65.8%
CC12CC[C@@H]3[C@]4(C)COC(c5cn[nH]c5-c5ccc(Cl)cc5)O[C@@H]4CC[C@@]3(C)[C@@H]1CC(C1=CCOC1=O)O2 (stereo partly specified),36.2%,22%,54.5%,50%,19.4%,16.5%,33.4%,46.2%,39.2%,29.7%,36.1%,48.5%,21%,35.3%,33.8%,49.8%,85.6%,32.8%,-16.8% (active)
CN(C)CCOc1ccc(C(=O)C2[C@H](c3ccc(Cl)cc3)[C@@H](c3ccccc3)NC23C(=O)Nc2ccc(Br)cc23)cc1 (stereo partly specified),-81.5% (active),-85.7% (active),54.1%,-93.2% (active),-3.48% (active),-16.1% (active),43.3%,-100% (active),37.6%,54.1%,12.3%,7.21% (active),32.8%,90.2%,-27.9% (active),18.5%,96%,43.9%,-52.3% (active)
Cn1cc(-c2cc(N)n3nc(-c4cn(C)c5ncccc45)cc3n2)c2cccnc21,-91.7% (active),-66.7% (active),101%,-46.1% (active),79.7%,68.4%,102%,-100% (active),106%,95.8%,95%,90%,89.2%,86%,109%,86.5%,87.2%,85.2%,53.5%
NS(=O)(=O)c1ccc(CCNC(=O)CSc2ccc(-c3ccc(Br)cc3)nn2)cc1,97.4%,82.6%,61.5%,76%,74%,28.4%,66.8%,59.8%,78.1%,56.4%,74.3%,80.7%,56.4%,–,59.6%,65.3%,78.4%,54.3%,39%
CCOC(=O)c1ccc(Nc2nc(NN)nc(-c3ccc(F)cc3)c2C#N)cc1,109%,97.6%,100%,115%,103%,102%,91.3%,112%,109%,115%,120%,103%,88.3%,104%,103%,108%,101%,91.9%,89.8%
COc1ccc2c(c1)c(-c1cc3nc(-c4cn(C)c5ncccc45)cc(N)n3n1)cn2C,-57.7% (active),-95.5% (active),22.3%,-67% (active),-1.31% (active),-100% (active),-89.8% (active),-100% (active),-97.2% (active),-71.9% (active),-22.8% (active),-60.2% (active),-62.1% (active),–,-100% (active),-35.9% (active),16.6%,-22% (active),-42.5% (active)
Cc1ccc([C@H]2C(C(=O)c3ccc(Cl)cc3)C3(N[C@@H]2c2ccccc2)C(=O)Nc2ccc(Cl)cc23)cc1 (stereo partly specified),47.1%,3.1% (active),66.2%,47.9%,14%,77.9%,33.8%,39.8%,69.4%,49.9%,59.8%,-1.19% (active),31.2%,65.7%,38.7%,39.1%,94%,66.3%,3.24% (active)
COc1c(F)ccc(C(=O)Nc2ccc3nc(NC(=O)C4CCCN(S(=O)(=O)c5cccc(C(F)(F)F)c5)C4)sc3c2)c1F (stereo unspecified),69.1%,83.2%,72.6%,69.8%,50.3%,89.3%,83.3%,86.5%,98.2%,83.8%,94.5%,78.8%,74.8%,102%,83.6%,–,101%,88.7%,44.9%
O=c1[nH]c(=O)c2c(-c3cc4ccccc4oc3=O)ccnc2[nH]1,81.4%,102%,75.5%,19.5%,85.4%,89%,82.7%,65.3%,115%,82.6%,103%,81%,71.6%,105%,53.2%,48.1%,148%,101%,111%
COc1ccc2c(c1)c(/C=N/Nc1ccc3ccccc3n1)cn2C,-44.8% (active),-66.7% (active),71.3%,7.9% (active),7.27% (active),23%,20.6%,-97.9% (active),-1.59% (active),81.8%,53.1%,-71.7% (active),-31.3% (active),43.4%,-85.4% (active),-45.4% (active),83.3%,10.8%,-27.4% (active)
CCCCSc1nc(Nc2ccc(S(N)(=O)=O)cc2)c(C#N)c(-c2ccc(Cl)cc2)n1,-8.65% (active),8.86% (active),45.5%,-55.7% (active),55.8%,59.6%,48.4%,-99.9% (active),63%,118%,34.7%,-20.3% (active),14.6%,77.1%,-66.9% (active),55%,108%,95%,52.8%
